Results filed as inconclusive are left out. Active and inactive are the calls of the source. Calls follow the shape of the dose curve; as a rule, active = well fitted cell-killing curve with a large enough effect in the repeat runs; inconclusive = weak or mixed curves; inactive = flat fitted curve, though single readings scatter.

Here are results for 40 compounds from PubChem BioAssay (Tox21).

This experiment can be described thus: qHTS assay to identify small molecule antagonists of the TGF-beta/Smad signaling pathway - cell viability counter screen (AID 1346824). Also: nearly all actives have a fitted effect of over 50% in size. The conditions noted are these: SBE-bla HEK293T viability, CellTiter-Glo luminescence; series mostly up to 76.8 µM. An excerpt: U.S. Tox21 Program National Center for Advancing Translational Sciences [NCATS] NIH Chemical Genomics Center [NCGC] U.S. Environmental Protection Agency [EPA] National Institutes of Environmental Health Sciences [NIEHS] National Toxicology Program [NTP] U.S. Food and Drug Administration [FDA] Tox21 Assay Overview: Transforming growth factor beta (TGF-beta) superfamily consists of a large number of structurally related dimeric proteins that act as hormones or local mediators in regulating a wide range of biological functions. This superfamily includes TGF-betas themselves, the bone morphogenetic proteins (BMPs) and the activins. These ligands induce oligomerization of serine/threonine receptor kinases and phosphorylate the cytoplasmic signaling molecules of Smad protein family. CellSensor SBE-bla HEK 293T cell line (Life Technologies, Carlsbad, CA), responsive to TGF-beta was used to screen Tox21 10K compound library for identification of agonists/antagonists of the Smad signaling pathway. This cell line contains a beta-lactamase reporter gene under control of the Smad binding element (SBE) stably integrated into HEK 293T cells. Also cytotoxicity of the compounds was tested in parallel by measuring the cell viability using CellTiter-Glo assay system in the same wells.
Tox21 Assay Protocol Summary: SBE-bla HEK 293T cells were dispensed at 4,000/well in 5 uL of assay medium into black wall/clear-bottom 1536-well plates using a Multidrop Combi (ThermoFisher Scientific, Waltham, MA) dispenser. After the assay plates were incubated at 37 C and 5% CO2 for an overnight, 23 nL of compounds dissolved in DMSO, positive controls or DMSO only was transferred to the assay plate by a Pintool station (Kalypsys, San Diego, CA). Compound transfer was followed by the addition of 1 uL of 0.25 ng/mL TGF-beta1 or assay buffer using two separate tips of Flying Reagent Dispenser (FRD, Aurora Discovery, San Diego, CA). The assay plates were incubated at 37 C and 5% CO2 for 5 hr. One uL of LiveBLAzer B/G FRET substrate (Life Technologies) was added using a Flying Reagent Dispenser (FRD, Aurora Discovery, San Diego, CA) and the plates were incubated at room temperature for 2 hr. Fluorescence intensity (405 nm excitation, 460 nm and 530 nm emissions) was measured using an Envision plate reader (PerkinElmer, Shelton, CT). For cytotoxicity read, 4 uL of CellTiter-Glo reagent (Promega Corporation, Madison, WI) was added to each well of the assay plates using FRD. After 30 min incubation at room temperature, the luminescence intensity was measured using ViewLux plate reader (PerkinElmer).
`CCC(C)=O`: the compound was called inactive. With `Cc1cc(O)c(C(C)C)cc1Cl` the entry was “inactive”; with `O=C(O)c1cccc(O)c1`, “inactive”; with `CC(C)(C)C(=O)O`, “inactive”. With `NC(=O)Nc1ccc(Cl)cc1` the entry was “inactive”. With `O=C(O)c1c(O)c(-c2ccccc2)nc2ccccc12` the entry was “inactive”. `CCCOCCOCCO`: the compound was called inactive. In the case of `Oc1cc(O)c(Cl)cc1Cl` it was “inactive”; in that of `O=C(O)c1ccc(CO)o1`, “inactive”. With `CCC(=O)Oc1ccc(/C(CC)=C(\CC)c2ccc(OC(=O)CC)cc2)cc1` the entry was “inactive”; with `Cc1oncc1C(=O)Nc1ccc(C(F)(F)F)cc1`, “inactive”.

For the compound `COc1cc2c(N3CCN(C(=O)Nc4ccc(OC(C)C)cc4)CC3)ncnc2cc1OCCCN1CCCCC1`, the call was inactive.

`C=CCNc1nc(NCC=C)nc(N2CCN(C(c3ccc(F)cc3)c3ccc(F)cc3)CC2)n1`: the result was inactive. With `CCCCC(=O)O[C@]1(C(=O)CO)[C@@H](C)C[C@H]2[C@@H]3CCC4=CC(=O)C=C[C@]4(C)[C@@]3(F)[C@@H](O)C[C@@]21C` the entry was “inactive”; with `Cc1cc2nc3ccc(=[N+](C)C)cc-3sc2cc1N`, “inactive”. In the case of `CC(C)C(OC(=O)c1ccccc1)C(C)(C)COC(=O)c1ccccc1` (stereo not given) it was “inactive”; in that of `COCCOC(=O)C1=C(C)NC(C)=C(C(=O)OC/C=C/c2ccccc2)C1c1cccc([N+](=O)[O-])c1` (stereo not given), “inactive”; in that of `Nc1c(I)cc(I)c(C(=O)N(CCC(=O)O)c2ccccc2)c1I`, “inactive”. As for `CC(=O)Oc1ccc2c(c1)CC[C@@H]1[C@@H]2CC[C@]2(C)[C@@H](O)CC[C@@H]12`, the call was inactive.

Regarding `O=C(Nc1ccc([N+](=O)[O-])cc1)Nc1ccc([N+](=O)[O-])cc1`, the outcome was inactive. In the case of `O=C(c1ccc(O)cc1)c1ccc(Cl)cc1` it was “inactive”; in that of `Nc1ccc(C(=O)OCCCOC(=O)c2ccc(N)cc2)cc1`, “inactive”.

As for `CCOC(=O)c1ccccc1OC`, the call was inactive. In the case of `Cc1occc1C(=O)Nc1ccc(C(=O)N2CCC(F)(F)/C(=C\C(=O)N3CCC(N4CCCCC4)CC3)c3ccccc32)cc1` it was “inactive”. In the case of `CCCCCCOC(=O)CCCCCCCC(=O)OCCCCCC` it was “inactive”. In the case of `CCCCCC=CCC=CCCCCCCCC(=O)OCC` it was “inactive”; in that of `C1COCO1`, “inactive”. Turning to `Cc1nc2ccccc2s1`, the compound was classed as inactive.

With `CC(C)CCCCCCOC(=O)CCCCC(=O)OCCCCCCC(C)C`, the outcome was inactive. In the case of `N#C/C(=C1\SCC(c2ccccc2Cl)S1)n1ccnc1` (stereo not given) it was “inactive”; in that of `CO[C@H]1C=CO[C@@]2(C)Oc3c(C)c(O)c4c(O)c(c5c(c4c3C2=O)=NC2(CCN(CC(C)C)CC2)N=5)NC(=O)/C(C)=C\C=C/[C@H](C)[C@H](O)[C@@H](C)[C@@H](O)[C@@H](C)[C@H](OC(C)=O)[C@@H]1C`, “inactive”; in that of `c1cnc2c(n1)CCCC2`, “inactive”.

Regarding `Cc1cc(C(=C2C=CC(=Nc3ccc(S(=O)(=O)O)cc3S(=O)(=O)O)C=C2)c2ccc(Nc3ccc(S(=O)(=O)O)cc3)cc2)ccc1N`, the compound was called inactive. In the case of `O=C(O)c1ccccc1NCCc1ccccc1` it was “inactive”; in that of `Oc1ccc(Nc2ccccc2)cc1`, “inactive”; in that of `CNC(=S)NC`, “inactive”. In the case of `CCn1cc(C(=O)O)c(=O)c2cc(F)c(N3CCNCC3)nc21` it was “inactive”. With `CO[C@H]1O[C@H](CO)[C@@H](O)[C@H](O)[C@H]1O` the entry was “inactive”; with `OCC1CC=CCC1` (stereo not given), “inactive”.

Take `CCOC(=N)CC(=O)OCC`: the compound was classed as inactive.
